Bioassay records deposited in PubChem BioAssay by The Scripps Research Institute Molecular Screening Center.
This is a sample that favours compounds with a hit; in the whole collection about 2.6% have one here.
PAFAH1B2 inh = inhibitors of human PAFAH1B2; P68402; 1.2% of 340,000 active; inhibition, % at 3.39 µM; recombinant PAFAH1B2, FP-rhodamine activity probe, fluorescence polarization; AID 492953;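 active = inhibition above the mean of all tested compounds plus 3 SD, cut at about 24% in these data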;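 also: 0% = enzyme with DMSO and 100% = wells lacking PAFAH1B2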
PAFAH1B3 FP inh = PAFAH1B3 (human) inhibition; Q15102; recombinant PAFAH1B3, FP-rhodamine probe, fluorescence polarization; inhibition, % at 3.39 µM; 0.28% of 340,000 active;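 active = inhibition above the screen-wide average of all tested compounds plus 3 SD, cut at about 25% in these data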;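 also: 0% = enzyme with DMSO only and 100% = wells lacking PAFAH1B3 protein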
Target sequence (Q15102 whole entry, looked up): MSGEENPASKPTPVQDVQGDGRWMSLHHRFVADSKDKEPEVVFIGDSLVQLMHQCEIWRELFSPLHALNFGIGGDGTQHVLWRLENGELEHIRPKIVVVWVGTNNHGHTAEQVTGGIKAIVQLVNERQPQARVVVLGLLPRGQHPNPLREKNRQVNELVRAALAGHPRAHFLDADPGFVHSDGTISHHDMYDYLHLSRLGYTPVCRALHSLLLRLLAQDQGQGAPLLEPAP
pPAFAH FP inh = inhibitors of human plasma PAF acetylhydrolase (pPAFAH); recombinant pPAFAH, FP-rhodamine probe fluorescence polarization; Q13093; 1.5% of 330,000 active; inhibition, % at 3.39 µM; AID 463082;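 active = inhibition above the mean inhibition across the screen plus 3 SD, cut at about 25% in these data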;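 also: inhibitors block binding of the rhodamine activity-based probe so polarization drops; 0% = enzyme with DMSO and 100% = wells lacking pPAFAH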
PAFAH2 inh = inhibitors of human PAFAH2 | recombinant PAFAH2, FP-rhodamine activity probe, fluorescence polarization | inhibition, % at 3.39 µM | 0.99% of 340,000 active;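 active = inhibition above the mean over all tested compounds plus 3 SD, cut at about 30% in these data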;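 also: inhibitors block probe labeling of enzyme so polarization drops; 0% = enzyme with DMSO and 100% = wells lacking PAFAH2 protein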
PKA-R2B act = activators of human PKA-R2B complex; P22694+P31323; activation, % at 11.4 µM; PKA-R2B holoenzyme dissociation, Cy5-IP20 fluorescence polarization; R2B truncated from residue 108, S112A mutant; 0% DMSO only, 100% 113 µM cGMP; 0.079% of 340,000 active;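 active = activation above a cutoff set at the mean over all compounds plus 3 SD, cut at about 18% in these data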;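 also: higher means more holoenzyme dissociation and a rise in polarization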
PKA-R1A act = PKA-R1A complex activation; activation, % at 11.4 µM; PKA-R1A dissociation, Cy5-IP20 fluorescence polarization; scaled: DMSO 0%, 113 µM cGMP 100%; 0.083% of 340,000 active;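 active = percent activation above the mean of all tested compounds plus 3 SD, cut at about 19% in these data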;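 also: higher means more PKAc released from R1A so a rise in polarization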
R1A FP artifact = FP assay interference, PKA-R1A counter-screen | AID 504799 | 7% of 280 active | shares compounds with PKA-R1A act | activation, % at 11.4 µM | Cy5-IP20 peptide alone, fluorescence polarization artifact counterscreen;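 active = mean activation over triplicate runs exceeds the adjusted cutoff derived for the parent primary screen, cut at about 19% in these data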;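 also: no PKA protein present so any polarization rise reflects compound interference; 0% = tracer peptide mix alone and 100% = mix with added PKA catalytic subunit; higher means stronger polarization artifact and likely false positive in parent screen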
PKA-R1A act conf = confirmation of PKA-R1A complex activators; Cy5-IP20 fluorescence polarization, PKA-R1A holoenzyme dissociation; activation, % at 11.4 µM; shares compounds with PKA-R1A act; 9% of 280 active; AID 504800;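 active = mean activation over replicate wells exceeds the adjusted hit threshold taken from the earlier primary screen, cut at about 20% in these data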;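 also: 0% = holoenzyme mix with DMSO only and 100% = cGMP-activated control wells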
Target sequence (P00514 whole entry, looked up): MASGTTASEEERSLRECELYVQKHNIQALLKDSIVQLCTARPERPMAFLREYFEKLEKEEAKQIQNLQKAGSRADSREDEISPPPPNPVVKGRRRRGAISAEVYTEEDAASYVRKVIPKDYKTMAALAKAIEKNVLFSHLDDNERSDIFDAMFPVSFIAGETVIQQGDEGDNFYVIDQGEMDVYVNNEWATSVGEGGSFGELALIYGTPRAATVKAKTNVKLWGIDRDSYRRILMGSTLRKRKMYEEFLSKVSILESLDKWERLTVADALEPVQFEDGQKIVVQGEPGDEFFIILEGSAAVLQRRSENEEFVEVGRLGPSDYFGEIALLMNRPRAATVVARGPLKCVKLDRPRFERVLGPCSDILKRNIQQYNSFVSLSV
Starred values were filed as active, the others as inactive.

CSCc1cccc(C(=O)OC(C)C(=O)Nc2c(C)n(C)n(-c3ccccc3)c2=O)c1 (configuration not stated) was read as PAFAH1B2 inh 4, PAFAH1B3 FP inh 4, pPAFAH FP inh -6, PAFAH2 inh 6, PKA-R2B act -5 and PKA-R1A act 2.
Cc1cc2ccccn2c1C(=O)c1ccc(Cl)c([N+](=O)[O-])c1 was read as PAFAH1B2 inh 7, PAFAH1B3 FP inh -5, pPAFAH FP inh -3, PAFAH2 inh 3, PKA-R2B act 1, PKA-R1A act 20*, R1A FP artifact -2 and PKA-R1A act conf -2.
Screening COc1cccc(NC(=O)CSc2nc3ccccc3nc2N2CCOCC2)c1 returned PAFAH1B2 inh 2, PAFAH1B3 FP inh -7, pPAFAH FP inh 21, PAFAH2 inh -1, PKA-R2B act -2 and PKA-R1A act -9.
`CCOC(=O)c1ccccc1NC(=O)COC(=O)CC1CCCCC1` gave PAFAH1B2 inh -1, PAFAH1B3 FP inh 2, pPAFAH FP inh 2, PAFAH2 inh 1, PKA-R2B act -17 and PKA-R1A act -2.
CC(C)[C@H](NC(N)=O)C(=O)Nc1cccc(S(=O)(=O)N2CCOCC2)c1 was read as PAFAH1B2 inh -1, PAFAH1B3 FP inh 2, pPAFAH FP inh 0, PAFAH2 inh 3, PKA-R2B act -6, PKA-R1A act 20*, R1A FP artifact 2 and PKA-R1A act conf -1.
Screening COc1cccc(CNCc2cc(OC)cc(OC)c2)c1 returned PAFAH1B2 inh 4, PAFAH1B3 FP inh 15, pPAFAH FP inh -2, PAFAH2 inh -1, PKA-R2B act 6, PKA-R1A act 21*, R1A FP artifact 5 and PKA-R1A act conf 4.
Screening Cc1cc(C)nc(NN=CC2=C(N3CCOCC3)/C(=C/c3ccc(Cl)cc3)CC2)n1 returned PAFAH1B2 inh 6, PAFAH1B3 FP inh 8, PAFAH2 inh 17, PKA-R2B act -13 and PKA-R1A act -1.
O=C1NCCc2c1[nH]c1ccc([N+](=O)[O-])cc21 was read as PAFAH1B2 inh 7, PAFAH1B3 FP inh -3, pPAFAH FP inh 1, PAFAH2 inh 4, PKA-R2B act 9, PKA-R1A act 19*, R1A FP artifact 3 and PKA-R1A act conf 5.
Screening Oc1ccc(-c2cn3c(n2)SCC3)cc1 returned PAFAH1B2 inh 2, PAFAH1B3 FP inh 7, pPAFAH FP inh 1, PAFAH2 inh 16, PKA-R2B act 0 and PKA-R1A act -3.
Screening COC(=O)c1c(NC(=S)Nc2ccccc2Cl)sc(C)c1C returned PAFAH1B2 inh 4, PAFAH1B3 FP inh 6, pPAFAH FP inh 5, PAFAH2 inh -2, PKA-R2B act -9, PKA-R1A act 21*, R1A FP artifact 0 and PKA-R1A act conf 0.
`CCCOc1ccc(N2C(=O)CC(N(O)c3ccccc3)C2=O)cc1` (configuration not stated) gave PAFAH1B2 inh 8, PAFAH1B3 FP inh -4, pPAFAH FP inh 8, PAFAH2 inh -2, PKA-R2B act 3 and PKA-R1A act -2.
For N#C/C(=C\c1ccc(Cl)c([N+](=O)[O-])c1)c1ccccn1 the results were PAFAH1B2 inh 7, PAFAH1B3 FP inh 0, pPAFAH FP inh 1, PAFAH2 inh 6, PKA-R2B act 1 and PKA-R1A act -19.
`COc1ccccc1S(=O)(=O)N(C)C[C@H]1Oc2cc(C#CCC3CCCC3)ccc2S(=O)(=O)N([C@H](C)CO)C[C@H]1C` gave PKA-R2B act 7 and PKA-R1A act -14.
COc1ccc(OCC(=O)Nc2ccc(NC(=O)c3ccccc3Cl)c(OC)c2)cc1 was read as PAFAH1B2 inh 2, PAFAH1B3 FP inh -5, pPAFAH FP inh 7, PAFAH2 inh 7, PKA-R2B act -1 and PKA-R1A act 1.
Cc1ccc(N=Nc2c(=O)[nH]n3c(C)cc(C)nc23)cc1 was read as PAFAH1B2 inh 4, PAFAH1B3 FP inh 9, pPAFAH FP inh -3, PAFAH2 inh -1, PKA-R2B act 3, PKA-R1A act 23*, R1A FP artifact 6 and PKA-R1A act conf 6.
Screening COCCN(CCOc1cc(C)cc(C)c1)Cc1ccc(Cl)cc1 returned PAFAH1B2 inh -2, PAFAH1B3 FP inh 6, pPAFAH FP inh 4, PAFAH2 inh 2, PKA-R2B act 1, PKA-R1A act 20*, R1A FP artifact -4 and PKA-R1A act conf -2.
Screening O=C(Nc1ccc(F)cc1F)c1ccco1 returned PAFAH1B2 inh 0, PAFAH1B3 FP inh 4, pPAFAH FP inh -2, PAFAH2 inh 3, PKA-R2B act 6, PKA-R1A act 24*, R1A FP artifact 3 and PKA-R1A act conf 6.
For COc1ccc2nc(NC(=O)c3ccc(NC(=O)C4CCCO4)cc3)sc2c1 (configuration not stated) the results were PAFAH1B2 inh 2, PAFAH1B3 FP inh 3, pPAFAH FP inh 0, PAFAH2 inh -7, PKA-R2B act 5, PKA-R1A act 20*, R1A FP artifact 0 and PKA-R1A act conf -2.
For COC(=O)c1c(C)cc(OC(C)=O)c(C)c1OC(C)=O the results were PAFAH1B2 inh 1, PAFAH1B3 FP inh -4, pPAFAH FP inh -1, PAFAH2 inh 15, PKA-R2B act 8, PKA-R1A act 20*, R1A FP artifact 4 and PKA-R1A act conf 4.
Cc1ccc(C(=O)c2ccccc2C(=O)OCC(=O)N2CCCC2)cc1 was read as PAFAH1B2 inh 1, PAFAH1B3 FP inh 4, pPAFAH FP inh -7, PAFAH2 inh 1, PKA-R2B act 3, PKA-R1A act 20*, R1A FP artifact 2 and PKA-R1A act conf 8.
Screening O=C(C1=C(O)C(=O)N(Cc2ccco2)C1c1cccc(O)c1)c1ccco1 (configuration not stated) returned PAFAH1B2 inh 6, PAFAH1B3 FP inh -1, pPAFAH FP inh 3, PAFAH2 inh -8, PKA-R2B act 2, PKA-R1A act 20*, R1A FP artifact -1 and PKA-R1A act conf -1.
Screening Cc1ccc(NS(=O)(=O)c2ccc(NC(=O)c3ccc(Br)o3)cc2)c(C)c1 returned PAFAH1B2 inh -17, PAFAH1B3 FP inh -19, pPAFAH FP inh 15, PAFAH2 inh -38, PKA-R2B act -5 and PKA-R1A act 8.
Screening COc1cccc(/C=N/NC(=O)c2nnn(-c3nonc3N)c2CN(C)C2CCCCC2)c1 returned PKA-R2B act -13 and PKA-R1A act 9.
Screening COc1ccccc1NC(=O)N(C)C[C@H]1Oc2ncc(C#CCN(C)C)cc2C(=O)N([C@H](C)CO)C[C@H]1C returned PKA-R2B act -13, PKA-R1A act 21*, R1A FP artifact 0 and PKA-R1A act conf -1.
